TRPM1 prom inh – reduces MITF-dependent TRPM1 promoter luciferase signal; 330,000 tested, 0.83% active; SK-MEL-5 TRPM1 promoter luciferase, 24 h; AID 488899; inhibition, % at 12.5 µM;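 active = mean inhibition across replicates of 60% or more, whatever share of single replicates reaches that level; inconclusive = some that reach 60%, reason not given; inactive = mean inhibition across replicates below 60%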
Shn3 inh set2 – inhibitors of Schnurri-3 3'UTR reporter in osteoblasts | Clone20 osteoblast Shn3 3'UTR firefly luciferase, 24 h | inhibition, % at 12.5 µM | 360,000 tested, 0.52% active | AID 588674;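 active = mean inhibition of at least 75% with every replicate also reaching 75%; inconclusive = mean inhibition at least 75% but some replicate below; inactive = mean inhibition below 75%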;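 note: 0% = median of neutral control wells and 100% = pilot-screen positive control compound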
ABHD5-PLIN5 inh – blocks binding of human ABHD5 to perilipin-5. Split G. princeps luciferase complementation, luminescence, 4 h. inhibition, % at 4 µM. 360,000 tested, 0.78% active;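 active = inhibition above the mean inhibition across every tested compound plus 3 SD, cut at about 22% in these data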;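 note: 0% = DMSO only wells and the 100% control is not disclosed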
Target sequence (Q00G26 whole entry, looked up): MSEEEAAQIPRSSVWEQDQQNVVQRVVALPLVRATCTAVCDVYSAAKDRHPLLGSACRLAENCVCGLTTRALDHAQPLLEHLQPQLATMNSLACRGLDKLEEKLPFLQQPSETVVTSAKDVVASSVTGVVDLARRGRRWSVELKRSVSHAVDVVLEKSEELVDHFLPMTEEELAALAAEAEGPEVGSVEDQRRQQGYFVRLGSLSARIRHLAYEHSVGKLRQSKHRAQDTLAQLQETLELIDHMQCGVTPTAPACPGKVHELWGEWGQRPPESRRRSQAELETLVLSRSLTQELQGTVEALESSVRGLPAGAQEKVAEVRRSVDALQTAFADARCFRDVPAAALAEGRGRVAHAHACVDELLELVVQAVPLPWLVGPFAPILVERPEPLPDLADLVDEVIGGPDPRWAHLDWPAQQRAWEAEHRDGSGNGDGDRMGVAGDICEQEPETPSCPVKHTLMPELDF
Target sequence (Q8WTS1 whole entry, looked up): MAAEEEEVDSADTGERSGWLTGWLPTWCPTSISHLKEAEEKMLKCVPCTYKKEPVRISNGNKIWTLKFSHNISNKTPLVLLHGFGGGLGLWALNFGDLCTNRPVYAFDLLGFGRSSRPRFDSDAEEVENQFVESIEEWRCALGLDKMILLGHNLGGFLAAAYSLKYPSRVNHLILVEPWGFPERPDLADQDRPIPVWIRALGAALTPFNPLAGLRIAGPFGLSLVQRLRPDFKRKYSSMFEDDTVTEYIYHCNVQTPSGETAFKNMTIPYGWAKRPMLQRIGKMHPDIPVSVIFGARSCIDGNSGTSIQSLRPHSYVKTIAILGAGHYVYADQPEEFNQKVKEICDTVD
Peg3 prom inh – inhibitors of Peg3 promoter; inhibition, % at 20 µM; HeLa PEG-Prom luciferase reporter, luminescence, overnight; AID 588405; 360,000 tested, 1.7% active;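 active = inhibition of at least 50% at 20 µM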
EWS-Fli block – blocks EWS/Fli oncoprotein-driven transcription | A673 NR0B1-luciferase reporter, viability-normalised | inhibition, % at 12.6 µM | 350,000 tested, 0.67% active | AID 651661;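 active = mean inhibition of at least 50% after viability correction, with every replicate also passing that limit; inconclusive = mean reaches 50% but only one of two replicates passes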;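 note: firefly luciferase signal divided by Alamar Blue viability fluorescence both relative to DMSO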
PAX8 reporter – lowers PAX8-driven luciferase in RMG-I cells | RMG-I TPO-luciferase reporter, SteadyGlo, 24 h | inhibition, % at 12.6 µM | 360,000 tested, 1.2% active;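 active = mean replicate inhibition at least 60% with every replicate also reaching 60%; inconclusive = only one of the two criteria is met; inactive = mean below 60% and not all replicates reaching 60%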;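 note: luciferase light reporting Pax8 driven TPO promoter activity; plate controls were median of neutral control wells for no effect and mitoxantrone controls for full effect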
ABHD5-PLIN5 conf – ABHD5-PLIN5 interaction inhibition, confirmed; shares compounds with ABHD5-PLIN5 inh; biochemical ABHD5-PLIN5 interaction, luminescence; inhibition, % at 4 µM; 2,200 tested, 67% active; AID 651612; in the data active = inhibition above about 23%;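 note: 0% = DMSO vehicle wells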
HNF4 split-luc – HNF4 split-luciferase signal hit, counter-screen. inhibition, % at 4 µM. 2,200 tested, 77% active. HNF4 dimerization, luminescence, biochemical. AID 651674. shares compounds with ABHD5-PLIN5 inh;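 active = mean inhibition across replicate wells exceeding the computed hit threshold, cut at about 13% in these data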;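 note: light from luciferase halves that rejoin when HNF4 fusion proteins dimerize; 0% = DMSO only wells and the 100% control is not given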
Numbers without * were called inactive; ? = inconclusive; · = not tested or not shown. Shown are actives, neighbours in structure and some others; about 3% of the full set was active somewhere.

SMILES | TRPM1 prom inh | Shn3 inh set2 | ABHD5-PLIN5 inh | Peg3 prom inh | EWS-Fli block | PAX8 reporter | ABHD5-PLIN5 conf | HNF4 split-luc
CCOC(=O)Nc1ccc2c(c1)N(C(=O)CCN1CCOCC1)c1ccccc1S2=O (stereo not given) | 15 | -22 | 27* | 20 | · | 106* | 6 | 42*
C=CC1CN(S(=O)(=O)c2ccc(Br)cc2)C(=O)N1c1ccc(Br)cc1 (stereo not given) | · | · | · | · | 14 | 47 | · | ·
Cc1ccc(S(=O)(=O)N2C[C@H](O)COC[C@H]3O[C@H](CC(=O)NCc4ccc(Cl)c(Cl)c4)CC[C@@H]32)cc1 | · | · | · | · | -2 | 43 | · | ·
O=C(CSc1nc2[nH]c(=O)cc(O)c2s1)Nc1nncs1 | -9 | 5 | 6 | 5 | -6 | 1 | · | ·
O=C(O)CCCNC(=O)CCCNC(=O)C(c1ccccc1)c1ccccc1 | 19 | -12 | 0 | 14 | 11 | -10 | · | ·
CCCNC(=O)Nc1ccc2c(c1)N(C)C(=O)c1ccccc1S2 | 5 | 9 | 33* | 23 | · | 13 | 54* | 4
Cc1ccc(S(=O)(=O)Nc2ccc3c(c2)C(=O)N([C@@H](C)CO)C[C@H](C)[C@H](CN(C)C(=O)NC2CCCCC2)OCCCC[C@@H](C)O3)cc1 | · | · | · | · | -6 | 2 | · | ·
O=C(C1CCOCC1)N1C[C@@H]2[C@H](c3ccccc31)[C@@H](CO)N2C(=O)c1ccccc1 | · | · | · | · | 2 | -16 | · | ·
COc1ccc(S(=O)(=O)N(C)C[C@H]2OCCCC[C@H](C)Oc3ccc(NS(=O)(=O)c4ccc(Cl)cc4)cc3C(=O)N([C@@H](C)CO)C[C@@H]2C)cc1 | · | · | · | · | -5 | 23 | · | ·
Cc1ccc(S(=O)(=O)N(C)C[C@@H]2OCCCC[C@H](C)Oc3ccc(NC(=O)CCCCCC(=O)Nc4ccccc4N)cc3C(=O)N([C@H](C)CO)C[C@@H]2C)cc1 | · | · | · | · | 32 | 35 | · | ·
C[C@H](CO)N1C[C@H](C)[C@@H](CN(C)S(C)(=O)=O)Oc2ncc(C3=CCCCC3)cc2C1=O | · | · | · | · | -8 | · | · | ·
COc1ccc2c3c(n(C)c2c1)[C@@H](CO)N(Cc1cccc(Cl)c1)CC31CN(C(=O)C2CC2)C1 | · | · | · | · | 4 | 7 | · | ·
COC(=O)C1=C(C)N(Cc2ccco2)C(=O)/C1=C\c1ccc([N+](=O)[O-])cc1 | 9 | 8 | 70* | 94* | 19 | 13 | 98* | 95*
CCOC(CN=c1nc(N(C)C)ss1)OCC | 1 | -1 | 81* | -1 | 1 | 6 | 78* | 101*
CN(C)CCCN(C(=O)CCS(=O)(=O)c1ccccc1)c1nc2cc3c(cc2s1)OCO3 | 58 | 7 | 26* | 107* | · | ? | 18 | 49*
CCOc1cc(C(c2c(O)nc(SC)[nH]c2=O)c2c(O)nc(SC)[nH]c2=O)ccc1O | · | 6 | 32* | 6 | 6 | 12 | 89* | 77*
O=C(/C=C/c1cccc(Br)c1)c1ccc2c(c1)OCO2 | -25 | 19 | 33* | 3 | · | -64 | 74* | 63*
Cc1ccc2c(c1)c1c3n2CCCNC3CCC1 (stereo not given) | -11 | -9 | 8 | 13 | · | -73 | · | ·
COc1ccc(Nc2cccccc2=O)cc1 | -55 | -11 | 0 | -123 | · | -43 | · | ·
C[C@@H]1CCCCO[C@@H](CN(C)CC2CC2)[C@H](C)CN([C@H](C)CO)C(=O)c2cc(NC(=O)Nc3ccc(C(F)(F)F)cc3)ccc2O1 | · | · | · | · | 37 | 44 | · | ·
Cc1ccc(S(=O)(=O)N(C)C[C@@H]2Oc3ccc(NC(=O)Cc4ccccc4)cc3C(=O)N([C@H](C)CO)C[C@H]2C)cc1 | · | · | · | · | 1 | 24 | · | ·
O=C(/C=C/c1cccnc1)c1ccc([N+](=O)[O-])cc1 | 12 | 0 | 57* | 48 | · | 2 | 89* | 94*
N#CCc1c(C#N)c(N)nc(N2CCN(Cc3ccc4c(c3)OCO4)CC2)c1C#N | -7 | 31 | 26* | 23 | · | · | 2 | 7
CO[C@@H]1CN(C)C(=O)c2ccc(NC(=O)c3cc(C)on3)cc2OC[C@@H](C)N(C(=O)C2CC2)C[C@H]1C | · | · | · | · | -4 | -1 | · | ·
CCCC[n+]1c2ccccc2cc2ccccc21 | 15 | 28 | 87* | 21 | 18 | 1 | 102* | 100*
CSc1ccc(CN(C)CC(=O)Nc2ccc(NC(C)=O)cc2)cc1 | -3 | 1 | 102* | 7 | -13 | -21 | 6 | 4

Source: PubChem (several laboratories)
